From PubChem BioAssay (NCATS) come the findings set out here.

Molecules are shown by their SMILES. Inconclusive results are not listed. Active and inactive are the calls of the source. Unless noted, calls come from the whole dose curve; as a rule, active = well fitted curve in the direction sought with a large enough effect; inconclusive = small, poorly fitted or top-dose-only effect, or another doubt; inactive = no such curve, though single readings can be large; an effect the other way counts as inactive or inconclusive.

Test [1] deals with Transient receptor potential cation channel subfamily V member 1 (Homo sapiens) (UniProt Q8NER1). Nature of the test: HTS Assay for Compounds that Act as Enhancers of the Vanilloid Receptor 1 (AID 488979). Note: 0% is about no effect. Put shortly: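 TRPV1-expressing cells loaded with Fluo-8 calcium dye; compounds added and calcium influx read kinetically for 3 min (agonist phase), then capsaicin at EC20 added and read 2 min more for enhancement. Fluorescence ex 480/em 520 nm.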
Chain of Transient receptor potential cation channel subfamily V member 1 (Homo sapiens) (Q8NER1 whole entry, looked up): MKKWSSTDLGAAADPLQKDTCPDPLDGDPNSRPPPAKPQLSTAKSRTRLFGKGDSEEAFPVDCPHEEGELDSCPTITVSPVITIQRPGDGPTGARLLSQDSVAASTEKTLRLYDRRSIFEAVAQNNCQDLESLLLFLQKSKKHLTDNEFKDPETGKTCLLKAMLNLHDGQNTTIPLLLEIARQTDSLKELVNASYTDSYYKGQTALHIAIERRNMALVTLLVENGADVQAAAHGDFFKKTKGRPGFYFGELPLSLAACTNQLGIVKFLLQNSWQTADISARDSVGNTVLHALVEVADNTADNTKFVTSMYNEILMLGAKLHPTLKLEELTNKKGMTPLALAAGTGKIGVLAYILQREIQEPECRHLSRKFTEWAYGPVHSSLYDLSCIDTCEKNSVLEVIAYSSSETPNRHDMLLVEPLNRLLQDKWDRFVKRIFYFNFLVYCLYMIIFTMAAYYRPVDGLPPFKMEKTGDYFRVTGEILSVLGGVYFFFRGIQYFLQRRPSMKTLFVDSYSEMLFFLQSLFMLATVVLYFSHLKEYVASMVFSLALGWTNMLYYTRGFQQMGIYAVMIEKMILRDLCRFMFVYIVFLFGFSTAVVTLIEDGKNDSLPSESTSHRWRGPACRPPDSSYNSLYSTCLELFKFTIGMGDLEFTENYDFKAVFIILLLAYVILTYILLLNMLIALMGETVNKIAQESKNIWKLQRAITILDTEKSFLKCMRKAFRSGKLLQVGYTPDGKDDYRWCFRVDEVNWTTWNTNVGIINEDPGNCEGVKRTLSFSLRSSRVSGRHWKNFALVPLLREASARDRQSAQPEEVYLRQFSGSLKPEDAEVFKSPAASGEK

Test [2] concerns the target Thyrotropin receptor (Homo sapiens) (UniProt P16473). Nature of the test: qHTS Assay for Antagonists of the Thyroid Stimulating Hormone Receptor (AID 488980). Note: series mostly up to about 58 µM; 0% is about no effect. Put shortly:
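Inhibition of TSH-stimulated cAMP accumulation was quantified by homogeneous time-resolved FRET in TSHR-transfected HEK293 cells. Agonist: TSH, 4 nM final (EC80).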
Background: In qHTS, concentration-response curves come from the screen itself.

Test [3] has as its target D(1A) dopamine receptor (Homo sapiens) (UniProt P21728). Nature of the test: HTS Assay for Allosteric Agonists of the Human D1 Dopamine Receptor: Primary Screen for Agonists (AID 488981). Note: 0% is about no effect. Put shortly: (§1)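 Tetracycline-induced HEK293 T-REx cells force-coupled to calcium signalling were incubated overnight at 30 C and dye-loaded at room temperature. Calcium flux over 180 s after compound addition flagged agonists; a further 180 s read after EC20 dopamine flagged potentiators.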

Test [4] shares this target. Nature of the test: HTS Assay for Allosteric Agonists of the Human D1 Dopamine Receptor: Primary Screen for Potentiators (AID 488982). Note: potency is the fitted concentration of half-maximal effect. Put shortly: as §1
The target is the same in test [5]. Nature of the test: HTS Assay for Allosteric Agonists of the Human D1 Dopamine Receptor: Primary Screen for Antagonists (AID 488983).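 Note: calcium flux response to an EC80 dopamine challenge measured with no-wash dye; % is set by controls: 0 for no effect and ±100 for the full control effect; nearly all actives have a fitted effect of over 65% in size.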 Put shortly: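 Cells are induced with tetracycline and incubated overnight at 30 C, then loaded with calcium dye for 30 to 90 minutes at room temperature. Compound addition is followed by a 180 s read, then an EC80 dopamine addition and another 180 s read.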

Test [6] addresses ATPase family AAA domain-containing protein 5 (Homo sapiens) (UniProt Q96QE3). The test can be described thus: Validation screen for small molecules that inhibit ELG1-dependent DNA repair in human embryonic kidney (HEK293T) cells expressing luciferase-tagged ELG1 (AID 493107).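 Note: cells co-treated with the DNA-damaging agent 5-fluorouridine alongside compound; series mostly up to about 46 µM; % is set by controls: 0 for no effect and ±100 for the full control effect; inhibitors lower the ELG1-luciferase luminescence signal; nearly all actives have a fitted effect of over 70% in size.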 Put shortly:
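Luminescence from ONE-Glo, developed 30 min at room temperature, served as read-out of ELG1-luciferase levels. Beforehand, reporter HEK293T cells received 5-fluorouridine plus test compound for 16 hr at 37 °C.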

Test [7] concerns the target Thyrotropin-releasing hormone receptor (Homo sapiens) (UniProt P34981). Nature of the test: qHTS for Small Molecule Agonists and Allosteric Enhancers of Human TRH Receptor: Validation Screen for Agonists (AID 493127;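 active = calcium activation more than 3 SD above the typical response in the agonist read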;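 note: intracellular calcium rise by fluo-8 fluorescence before TRH EC20 addition; 0% is about no effect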). The note with it: TRH receptor agonist cell assay; at 2 µM; stronger effect = higher value. Put shortly: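 Cells 2000/well, 10% FCS, 18 h 33.5C/5% CO2 → fluo-8 Ca dye, RT 30 min–1.5 h → FDSS baseline 10 × 1 s → compound added → 230 cycles (1 s/cycle) agonist mode. TRH controls.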

Test [8] is described as follows: Nrf2 qHTS screen for inhibitors: Validation (AID 493153; active = well fitted inhibition curve with a large enough effect in the main read-out, with a control signal flat, not every such curve was filed as active). The note with it: Potency: luciferase luminescence; viability change: measured here: cytotoxicity max response. Put shortly:
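Luminescence from an ARE-firefly luciferase reporter in A549 cells gives Nrf2 inhibition; an earlier CellTiter-Fluor fluorescent read flags cytotoxicity. Cells in 5% FBS OPTI-MEM received compound dilution series for 18-24 h at 37°C.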

A short description of test [9]: qHTS for Inhibitors of Cell Surface uPA Generation: Validation Assay (AID 493164). Note: 0% is about no effect. Put shortly: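 RAW 264.7 cells (4000/well) were plated overnight, then exposed for 18 h at 37 C, 5% CO2 to compounds in a 7-point 1:5 titration (2.45 nM–38.3 uM final). Intracellular ATP was read by ATP-Lite luminescence.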
Test [10] concerns the target Galactokinase (Homo sapiens) (UniProt P51570). Nature of the test: qHTS Validation Assay for Inhibitors of Human Galactokinase (GALK) (AID 493189). Note: 0% is about no effect. Put shortly: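 Enzyme activity is inferred from ATP consumption: human GALK phosphorylates galactose (100 uM) using 35 uM ATP for 1 h at room temperature, and luciferase-based Kinase-Glo Plus reports unconsumed ATP.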
Test [11] can be described thus: Validation screen for small molecules that induce DNA re-replication in SW480 colon adenocarcinoma cells (AID 504364). Note: potency is the fitted concentration of half-maximal effect. Put shortly:
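250 cells/well; compound pinned in; 48 hr, 37 C, 5% CO2; Hoechst added, 40 min; nuclear fluorescence imaged, 405 ex / 500-530 em; re-replication scored as increase in high-intensity nuclei.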

Test [12] deals with Peptidyl-prolyl cis-trans isomerase NIMA-interacting 1 (Homo sapiens) (UniProt Q13526). Nature of the test: qHTS Validation Assay to Find Inhibitors of Pin1 (AID 504536; active = well fitted inhibition curve with a large enough effect in the polarisation, with a control signal flat, not every such curve was filed as active; the % refers to the polarisation;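 note: 0% = full Pin1 enzyme wells and -100% = no-enzyme wells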). Put shortly: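 Fluorescence polarization competition: compounds (titration) displace HiFluor-488-labeled Pin1-1b peptide from Pin1 (0.3 uM final) in pH 7.5 HEPES buffer with DTT, 10 min at room temperature; %Activity normalized to no-enzyme wells, curves fitted.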
Chain of Peptidyl-prolyl cis-trans isomerase NIMA-interacting 1 (Homo sapiens) (Q13526 whole entry, looked up): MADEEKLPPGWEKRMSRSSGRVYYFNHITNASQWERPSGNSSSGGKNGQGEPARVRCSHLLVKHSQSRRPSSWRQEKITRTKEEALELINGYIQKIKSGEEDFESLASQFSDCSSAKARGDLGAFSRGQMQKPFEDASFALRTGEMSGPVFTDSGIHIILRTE

In test [13] the target is Phosphoglycerate kinase, glycosomal (Trypanosoma brucei brucei) (UniProt P07378). Nature of the test: qHTS Validation Assay to Find Inhibitors of Phosphoglycerate Kinase (AID 504547).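 Note: control wells lack PGK and mark full inhibition.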 Put shortly:
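Substrate/PGK mix plus compound; reaction started with GAPDH (100nM final) to form 1,3-BPG; 60 min RT; Kinase-Glo Plus 10 min; luminescence. TEA 100mM pH 7.6, MgCl2 5mM, Tween-20 0.01%.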

Test [14] is described as follows: qHTS for Inhibitors of ATXN expression: Validation of Cytotoxic Assay (AID 588349). Note: potency is the fitted concentration of half-maximal effect. Put shortly: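 Read-out: ATP-based luminescence (CellTiter Glo) reflecting viability of HEK293 cells after 72 hr incubation at 37 degrees C with a concentration series of each compound.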
The nature of test [15]: qHTS for Inhibitors of ATXN expression: Validation (AID 588378). Note: nearly all actives have a fitted effect of over 75% in size. Note: potency is the fitted concentration of half-maximal effect. Put shortly:
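After a 2 h attachment and 24 h compound incubation, HEK293-ATXN2-FFLuc wells are read for fluorescence at 405 nm excitation/525 nm emission as a viability measure, then for Bright-Glo luminescence reflecting ATXN2 expression.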

Test [16] can be described thus: Validation screen for small molecules that induce genotoxicity in human embryonic kidney (HEK293T) cells expressing luciferase-tagged ELG1 (AID 493106). Note: 0% is about no effect. Put shortly: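 Luminescence from an ELG1-luciferase fusion serves as the read-out, rising when genetic stress elevates ELG1 protein. HEK293T reporter cells (2,000 per well) received 23 nL compound, incubated 16 hr at 37 °C, then ONE-Glo for 30 min at room temperature.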

Test [17] concerns the target Ubiquitin carboxyl-terminal hydrolase 1 (Homo sapiens) (UniProt O94782). Nature of the test: Inhibitors of USP1/UAF1: Pilot qHTS (AID 504865). Note: nearly all actives have a fitted effect of over 35% in size. Note: potency is the fitted concentration of half-maximal effect. Put shortly: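 Enzyme-free wells gave the negative control, while test wells held 1nM USP1/UAF1 preincubated with compound for 15 min at room temperature. Ub-Rho at 150nM final started the reaction, and fluorescence at 480/540 nm was recorded kinetically.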

Test [18] concerns the target phosphoglycerate mutase (Leishmania major) (UniProt Q4Q090). The test can be described thus: qHTS Validation Assay to Find Inhibitors of Phosphoglycerate Mutase (AID 504548).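 Note: end-point luminescence from Kinase-GloPlus after the PGAM reaction; series mostly up to about 58 µM; % is set by controls: 0 for no effect and ±100 for the full control effect.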 To be noted: Potency: inhibition qHTS. Put shortly: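 L. major PGAM (1.25nM final) was added to substrate buffer and pinned compound, incubated 45 minutes at room temperature, then Kinase-GloPlus added; luminescence read after 10 minutes. Buffer: 100 mM TEA pH 7.6, 5 mM MgCl2, 0.01% Tween-20.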

Chain of phosphoglycerate mutase (Leishmania major) (Q4Q090 1-553): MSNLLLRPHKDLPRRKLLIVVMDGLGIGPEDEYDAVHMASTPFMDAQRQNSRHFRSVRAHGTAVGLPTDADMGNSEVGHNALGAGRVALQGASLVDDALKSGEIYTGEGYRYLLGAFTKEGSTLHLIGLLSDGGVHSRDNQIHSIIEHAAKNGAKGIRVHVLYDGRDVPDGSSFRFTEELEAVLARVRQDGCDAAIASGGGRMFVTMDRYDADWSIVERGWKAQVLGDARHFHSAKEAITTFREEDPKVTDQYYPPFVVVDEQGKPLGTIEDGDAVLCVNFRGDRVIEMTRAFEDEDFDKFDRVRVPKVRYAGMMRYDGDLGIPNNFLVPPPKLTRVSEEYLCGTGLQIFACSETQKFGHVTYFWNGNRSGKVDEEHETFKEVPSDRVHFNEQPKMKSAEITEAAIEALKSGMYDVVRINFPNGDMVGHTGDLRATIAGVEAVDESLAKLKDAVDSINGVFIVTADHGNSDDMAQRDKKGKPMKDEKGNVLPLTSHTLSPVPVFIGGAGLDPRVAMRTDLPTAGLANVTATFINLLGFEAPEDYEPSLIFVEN
Chain of Ubiquitin carboxyl-terminal hydrolase 1 (Homo sapiens) (O94782 whole entry, looked up): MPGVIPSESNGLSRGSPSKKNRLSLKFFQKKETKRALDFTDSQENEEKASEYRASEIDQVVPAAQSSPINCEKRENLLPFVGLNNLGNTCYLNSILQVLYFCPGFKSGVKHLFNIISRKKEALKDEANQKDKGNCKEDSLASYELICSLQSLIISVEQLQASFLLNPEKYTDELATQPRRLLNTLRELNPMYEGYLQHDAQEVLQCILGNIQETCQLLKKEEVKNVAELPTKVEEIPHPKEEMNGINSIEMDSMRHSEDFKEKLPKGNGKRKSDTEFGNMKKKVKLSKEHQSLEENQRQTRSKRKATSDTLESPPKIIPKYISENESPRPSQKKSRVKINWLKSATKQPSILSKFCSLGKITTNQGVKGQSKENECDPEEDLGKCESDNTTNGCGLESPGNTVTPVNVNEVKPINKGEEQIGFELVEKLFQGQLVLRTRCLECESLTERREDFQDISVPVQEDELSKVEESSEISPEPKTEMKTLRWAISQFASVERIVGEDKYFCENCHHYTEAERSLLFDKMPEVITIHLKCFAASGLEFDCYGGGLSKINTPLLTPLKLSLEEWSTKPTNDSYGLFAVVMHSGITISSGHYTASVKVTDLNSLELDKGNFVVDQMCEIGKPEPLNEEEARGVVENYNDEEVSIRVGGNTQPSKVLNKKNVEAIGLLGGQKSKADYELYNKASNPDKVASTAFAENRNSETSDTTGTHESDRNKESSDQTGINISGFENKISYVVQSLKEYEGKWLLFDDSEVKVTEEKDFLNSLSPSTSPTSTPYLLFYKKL
Chain of Galactokinase (Homo sapiens) (P51570 whole entry, looked up): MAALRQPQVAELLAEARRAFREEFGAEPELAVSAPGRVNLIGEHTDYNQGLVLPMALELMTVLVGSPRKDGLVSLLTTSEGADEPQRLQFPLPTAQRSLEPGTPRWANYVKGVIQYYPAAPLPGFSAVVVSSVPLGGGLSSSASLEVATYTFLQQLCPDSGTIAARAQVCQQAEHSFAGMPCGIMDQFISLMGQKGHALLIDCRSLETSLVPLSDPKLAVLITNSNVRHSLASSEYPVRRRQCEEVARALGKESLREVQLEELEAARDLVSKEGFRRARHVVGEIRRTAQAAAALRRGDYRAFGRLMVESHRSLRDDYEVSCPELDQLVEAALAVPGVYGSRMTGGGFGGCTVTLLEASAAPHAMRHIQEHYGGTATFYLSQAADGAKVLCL
Chain of Phosphoglycerate kinase, glycosomal (Trypanosoma brucei brucei) (P07378 whole entry, looked up): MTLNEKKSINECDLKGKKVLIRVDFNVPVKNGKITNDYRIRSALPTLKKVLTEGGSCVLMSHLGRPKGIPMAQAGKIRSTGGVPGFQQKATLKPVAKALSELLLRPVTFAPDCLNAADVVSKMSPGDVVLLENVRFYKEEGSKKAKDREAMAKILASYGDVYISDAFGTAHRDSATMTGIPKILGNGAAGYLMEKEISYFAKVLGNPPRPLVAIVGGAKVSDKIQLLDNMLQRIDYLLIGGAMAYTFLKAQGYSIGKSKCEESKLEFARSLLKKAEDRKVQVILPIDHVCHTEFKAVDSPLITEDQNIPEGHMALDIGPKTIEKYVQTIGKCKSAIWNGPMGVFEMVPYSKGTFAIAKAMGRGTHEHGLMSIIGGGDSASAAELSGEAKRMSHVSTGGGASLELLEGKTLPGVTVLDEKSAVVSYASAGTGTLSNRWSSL
Chain of ATPase family AAA domain-containing protein 5 (Homo sapiens) (Q96QE3 whole entry, looked up, the tested form may be a part): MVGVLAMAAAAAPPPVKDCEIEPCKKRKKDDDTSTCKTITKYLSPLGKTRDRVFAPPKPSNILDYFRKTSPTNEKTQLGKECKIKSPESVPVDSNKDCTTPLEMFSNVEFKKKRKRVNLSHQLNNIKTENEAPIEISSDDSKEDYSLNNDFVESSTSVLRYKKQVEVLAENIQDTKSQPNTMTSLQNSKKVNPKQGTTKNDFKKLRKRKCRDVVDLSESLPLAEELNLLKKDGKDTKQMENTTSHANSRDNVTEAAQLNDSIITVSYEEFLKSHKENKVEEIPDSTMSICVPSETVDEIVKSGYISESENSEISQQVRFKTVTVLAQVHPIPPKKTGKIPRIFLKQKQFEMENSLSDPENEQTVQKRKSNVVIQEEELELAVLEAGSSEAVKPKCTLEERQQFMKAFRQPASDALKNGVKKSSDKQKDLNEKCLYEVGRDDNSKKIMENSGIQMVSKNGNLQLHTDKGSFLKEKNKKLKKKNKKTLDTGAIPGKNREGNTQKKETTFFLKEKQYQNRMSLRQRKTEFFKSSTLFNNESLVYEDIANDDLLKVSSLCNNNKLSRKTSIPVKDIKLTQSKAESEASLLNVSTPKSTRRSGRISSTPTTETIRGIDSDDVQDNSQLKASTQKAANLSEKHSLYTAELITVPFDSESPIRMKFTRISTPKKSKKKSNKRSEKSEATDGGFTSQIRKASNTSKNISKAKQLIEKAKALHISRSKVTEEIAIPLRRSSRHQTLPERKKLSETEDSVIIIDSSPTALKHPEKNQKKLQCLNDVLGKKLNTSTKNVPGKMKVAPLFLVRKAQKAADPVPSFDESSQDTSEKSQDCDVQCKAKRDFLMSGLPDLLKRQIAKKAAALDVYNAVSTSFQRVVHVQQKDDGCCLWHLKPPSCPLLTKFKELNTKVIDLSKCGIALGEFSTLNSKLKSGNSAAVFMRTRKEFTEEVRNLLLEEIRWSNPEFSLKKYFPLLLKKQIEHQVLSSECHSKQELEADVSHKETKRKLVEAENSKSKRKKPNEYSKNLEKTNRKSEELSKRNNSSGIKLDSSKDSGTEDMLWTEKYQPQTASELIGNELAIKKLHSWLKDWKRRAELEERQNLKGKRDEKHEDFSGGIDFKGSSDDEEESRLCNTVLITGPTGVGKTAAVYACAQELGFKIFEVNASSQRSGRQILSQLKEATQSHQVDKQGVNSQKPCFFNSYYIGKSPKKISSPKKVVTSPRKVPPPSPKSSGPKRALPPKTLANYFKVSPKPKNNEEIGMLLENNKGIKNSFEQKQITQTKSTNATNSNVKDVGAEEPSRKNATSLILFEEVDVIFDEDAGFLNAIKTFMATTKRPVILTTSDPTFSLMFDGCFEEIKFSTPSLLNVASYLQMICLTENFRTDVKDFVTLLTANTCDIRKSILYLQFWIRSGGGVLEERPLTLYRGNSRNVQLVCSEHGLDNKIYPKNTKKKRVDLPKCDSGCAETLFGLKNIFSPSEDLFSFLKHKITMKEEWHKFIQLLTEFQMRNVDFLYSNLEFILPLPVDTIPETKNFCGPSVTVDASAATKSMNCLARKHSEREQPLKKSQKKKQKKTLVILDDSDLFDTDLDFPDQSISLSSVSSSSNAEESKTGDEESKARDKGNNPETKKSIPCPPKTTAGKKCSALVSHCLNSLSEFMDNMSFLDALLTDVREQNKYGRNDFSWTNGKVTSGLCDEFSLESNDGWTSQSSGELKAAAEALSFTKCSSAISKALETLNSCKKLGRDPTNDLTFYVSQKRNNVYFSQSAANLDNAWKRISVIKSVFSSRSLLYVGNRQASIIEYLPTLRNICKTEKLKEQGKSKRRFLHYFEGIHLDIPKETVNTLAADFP

Consider `COC(=O)C1=C(C)NC(C)=C([N+](=O)[O-])C1c1ccccc1C(F)(F)F` (stereo unspecified), for which the result in [1], in [2] and in test [9] was inactive. For the same compound, the Potency result in test [3], in test [4], in test [5], in test [6], in [8] and in test [10] was “inactive” in each case. Moreover, the Potency entry in [11], in test [12], in test [13], in test [14] and in [15] was “inactive” throughout. Further, in test [7], the activation is -3.94% (inactive). The viability change in test [8] is -10.2%.

As for `CC[C@@H]1Cc2cc(O)ccc2C2=C1c1ccc(O)cc1C[C@H]2CC`, the outcome in test [1], in [2] and in test [9] was inactive. Further, the Potency result in [3], in test [16], in test [8], in test [10], in test [12] and in [13] was “inactive” throughout. In addition, the Potency result in [17] is “inactive”. Moreover, the Potency in [4] was 2.59 µM (active); in [14], 22.4 µM (active); in test [15], 15.8 µM (active). Further, the activation in test [7] is 6.69% (inactive). For the same compound, the viability change in test [8] was determined as 1.92%.

As to `Nc1ccc(CCNc2ncnc3c2ncn3C2OC(CO)C(O)C2O)cc1` (stereo unspecified), the result in [1], in test [2] and in test [9] was inactive. For the same compound, the Potency result in test [3], in test [4], in [5], in test [6], in test [8] and in test [10] was “inactive” in each case. In addition, the Potency result in [11], in test [12], in [13], in test [18], in [17] and in test [15] was “inactive” throughout. In test [7], the activation was 1.06% (inactive). Moreover, the viability change in test [8] was determined as 5.22%.

As for `COc1ccc(C(=O)NCc2cccnc2)cc1C(=O)NCc1cccnc1`, the outcome in test [1], in test [2] and in [9] was inactive. In addition, the Potency result in test [3], in test [5], in test [16], in test [6], in [8] and in [10] was “inactive” each time. The Potency result in test [11], in [13], in test [18], in test [17], in test [14] and in [15] was “inactive” in each case. Also, in test [7], the activation was 0.938% (inactive). In addition, the viability change in test [8] was -5.34%.

On to `CCC1(O)CC2CN(CCc3c([nH]c4ccccc34)[C@@](C(=O)OC)(c3cc4c(cc3OC)N(C)C3[C@]45CCN4CC=C[C@@](CC)([C@@H](OC(C)=O)[C@]3(O)C(=O)OC)[C@H]45)C2)C1` (stereo partly specified), for which the outcome in test [1] and in test [2] was inactive. The Potency entry in test [3], in [4], in test [5], in test [10], in test [12] and in test [13] was “inactive” throughout. Moreover, the Potency result in [18] and in [17] was “inactive” in each case. Besides, the activation in test [7] is -0.125% (inactive). Besides, the Potency in [11] is 0.0206 µM (active).

For `CCCc1c(OCCCOc2ccc(OCC(=O)O)cc2)ccc(C(C)=O)c1O`, the result in test [1], in [2] and in test [9] was inactive. In addition, the Potency result in [3], in [4], in [16], in test [6], in test [11] and in test [12] was “inactive” in each case. In addition, the Potency entry in test [13], in test [18], in [14] and in test [15] was “inactive” in each case. Besides, the Potency in [17] is 79.4 µM (active).

With `C[C@@H](NCCc1ccc(O)cc1)[C@@H](O)c1ccc(O)cc1`, the result in test [1] and in test [2] was inactive. In addition, the Potency entry in test [3], in test [4], in [6], in test [8], in test [10] and in test [11] was “inactive” in each case. For the same compound, the Potency result in test [12], in test [13], in test [18], in test [17], in test [14] and in test [15] was “inactive” in each case. Besides, in test [7], the activation was 1.12% (inactive). For the same compound, the viability change in test [8] turned out to be 9.14%.

For `CCCc1c(-c2ccc(O)cc2)nn(-c2ccc(O)cc2)c1-c1ccc(O)cc1`, the outcome in test [1], in test [2] and in test [9] was inactive. The Potency result in test [3], in test [4], in test [16], in test [6], in test [8] and in test [10] was “inactive” in each case. Moreover, the Potency result in test [12], in test [13], in test [18] and in test [17] was “inactive” each time. Further, the activation in test [7] is 2.12% (inactive). The viability change in [8] was -5.33%.

Consider `CC#CCOC(=O)c1c(C)nc2sc3c(c2c1N)CCC(O)C3` (stereo unspecified), for which the result in test [1], in [2] and in test [9] was inactive. Moreover, the Potency entry in test [3], in test [4], in [5], in test [6], in test [10] and in test [12] was “inactive” each time. The Potency entry in test [18], in [17], in test [14] and in test [15] was “inactive” in each case. The activation in [7] was 0.438% (inactive).
